Screening results from PubChem BioAssay.
Most compounds without a hit are left out; they make up all but 1.3% or so of the library.
S1P3 antagonist: S1P3 receptor antagonists, primary screen, cell-based. 0.27% of 170,000 active. CHO S1P3 NFAT-BLA reporter, FRET fluorescence, antagonist mode. AID 485, 2006. Sphingosine 1-phosphate receptor 3 (Homo sapiens), Q99500. inhibition, % at 4.98 µM;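 active = inhibition above the plate cutoff, the mean inhibition of test wells on that plate plus 3 SD, cut at about 28% in these data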;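 also: cells challenged with S1P at its EC80 of 0.8 µM; blue over green emission ratio from cleaved BLA substrate after 4 h stimulation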
GALR2 agonist: GALR2 receptor agonists, primary screen, cell-based; 0.48% of 140,000 active; activation, % (concentration not given with the values); AID 803, 2007; GALR2-expressing cells, agonist activation read-out; Galanin receptor type 2 (Homo sapiens), O43603; in the data active = activation above about 5%, passing the limit was not always enough
S1P4 antagonist: S1P4 receptor antagonists, primary screen, cell-based. Sphingosine 1-phosphate receptor 4 (Homo sapiens), O95977. S1P4-expressing cells, antagonist mode, reporter read-out. inhibition, % at 4.98 µM. 0.26% of 220,000 active. AID 1510, 2009; in the data active = inhibition above about 29%
Target sequence (O95977 whole entry, looked up): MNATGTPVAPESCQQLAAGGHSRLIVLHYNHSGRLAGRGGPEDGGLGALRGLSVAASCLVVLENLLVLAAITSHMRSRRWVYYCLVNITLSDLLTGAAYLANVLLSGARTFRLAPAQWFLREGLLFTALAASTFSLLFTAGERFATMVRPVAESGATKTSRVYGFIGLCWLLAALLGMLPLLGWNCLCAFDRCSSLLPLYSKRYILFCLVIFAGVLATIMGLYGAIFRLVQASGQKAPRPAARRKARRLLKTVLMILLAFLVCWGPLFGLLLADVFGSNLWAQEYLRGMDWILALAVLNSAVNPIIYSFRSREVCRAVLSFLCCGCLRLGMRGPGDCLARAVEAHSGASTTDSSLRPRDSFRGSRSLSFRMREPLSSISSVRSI
GALR2 blocker: GALR2 antagonists in receptor-expressing cells, primary screen | 0.39% of 140,000 active | antagonist mode | inhibition, % at 4 µM; in the data active = inhibition above about 27%;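 also: cells stimulated with galanin 1-16 at roughly its EC80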
S1P4 ag: S1P4 receptor agonists, primary screen, cell-based | Sphingosine 1-phosphate receptor 4 (Homo sapiens), O95977 | S1P4-expressing cell line, agonist reporter assay | activation, % at 4.98 µM | 0.35% of 220,000 active | AID 1509, 2009; in the data active = activation above about 11%
S1P4 agonist cf: S1P4 receptor agonists, retest, confirmation, cell-based, high throughput | AID 1523, 2009 | S1P4 agonist cell-based reporter assay | shares compounds with S1P4 ag | activation, % at 4.98 µM | 7% of 740 active; in the data active = activation above about 12%
S1P1 ag: S1P1 receptor agonists, human, counter-screen for S1P4 agonist project, cell-based; shares compounds with S1P4 ag; S1P1 agonist cell-based assay, activation; 4% of 740 active; activation, % at 4.98 µM; in the data active = activation above about 21%
S1P4 antag conf: S1P4 receptor antagonists, human, confirmation, cell-based | shares compounds with S1P4 antagonist | S1P4-expressing cell line, antagonist mode, reporter read-out | inhibition, % at 4.98 µM | 71% of 520 active; in the data active = inhibition above about 30%
S1P1 antag: S1P1 receptor antagonists, human, counter-screen for S1P4 antagonist project, cell-based; shares compounds with S1P4 antagonist; 37% of 520 active; inhibition, % at 4.98 µM; cell-based S1P1 antagonist counterscreen, inhibition; in the data active = inhibition above about 40%;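 also: receptor stimulated with S1P near its EC80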
Of the large screens only hits and unclear results are named; the others gave an inactive call (follow-up assays come after a bar, where shown).

Oc1ccccc1C1CC(c2cccs2)=NC(c2cccc(Br)c2)N1 (stereo not drawn)	S1P4 antagonist 30 (no result: GALR2 agonist, GALR2 blocker) | S1P4 antag conf 43 | S1P1 antag inactive
COc1ccccc1-c1cc(C(F)(F)F)nc(S(C)(=O)=O)n1	S1P4 antagonist 68 (no result: S1P3 antagonist) | S1P4 antag conf 86 | S1P1 antag inactive
CCCCc1ccc(/C=C2\C(=O)c3ccccc3C(O)=C2C(=O)OCC)cc1	S1P4 antagonist 36 (no result: S1P3 antagonist) | S1P4 antag conf 68 | S1P1 antag inactive
O=C(/C=C/c1ccccc1[N+](=O)[O-])c1ccccc1Br	S1P4 antagonist 36 (no result: GALR2 agonist, GALR2 blocker) | S1P4 antag conf 79 | S1P1 antag inactive
Cc1cc(C)nc(N/N=C/c2ccc(N3CCOCC3)cc2)n1	S1P4 ag 175 (no result: GALR2 agonist, GALR2 blocker) | S1P4 agonist cf 21 | S1P1 ag inactive
O=S1(=O)C=C(Sc2nc3ccccc3s2)c2ccccc21	S1P4 antagonist 55, GALR2 blocker 74 | S1P4 antag conf 113 | S1P1 antag 59
Cc1cccc(-n2c(=S)[nH]c3sc4c(c3c2=O)CCc2ccccc2-4)c1	none (no result: GALR2 agonist, GALR2 blocker)
CC(C)CC(=O)/C(=C\c1ccc(Cl)cc1Cl)n1cncn1	S1P4 antagonist 53 | S1P4 antag conf 119 | S1P1 antag 96
Cc1ccc(-c2nc(NC(=O)c3nn(C)cc3[N+](=O)[O-])sc2C)cc1	S1P4 antagonist 78 (no result: S1P3 antagonist) | S1P4 antag conf 115 | S1P1 antag inactive
CS(=O)(=O)c1ccc(Sc2nc3ccccc3[nH]2)c([N+](=O)[O-])c1	none (no result: S1P3 antagonist)
O=S(=O)(Nc1cccc2ncccc12)c1cccs1	S1P4 antagonist 54 | S1P4 antag conf 106 | S1P1 antag 91
COc1ccccc1-n1c(SCC(N)=O)nnc1-c1ccc(S(=O)(=O)N2CCCCC2)cc1	S1P4 ag 23 | S1P4 agonist cf inactive | S1P1 ag inactive
O=C(Nc1ccc(Cl)cc1)Nc1ccccc1Sc1ncc([N+](=O)[O-])s1	none (no result: GALR2 agonist, GALR2 blocker)
Cc1oc(-c2cccc(Cl)c2)nc1CN1CCC(C(=O)NCCCN2CCCC2=O)CC1	none
CNC(=O)c1nnsc1S(=O)(=O)c1ccc(Cl)cc1	S1P4 antagonist 61 (no result: GALR2 agonist, GALR2 blocker) | S1P4 antag conf 103 | S1P1 antag 76
CCOC(=O)c1cnn2c1[nH]c(=O)c1ccccc12	S1P4 ag 255 (no result: S1P3 antagonist) | S1P4 agonist cf inactive | S1P1 ag inactive
c1ccc2sc(NC3=NCN(CCN4CCOCC4)CN3)nc2c1	none (no result: GALR2 agonist, GALR2 blocker)
Cc1ccc(-c2nc(NC(=O)c3nn(C)cc3[N+](=O)[O-])sc2C)cc1C	S1P4 antagonist 87 (no result: S1P3 antagonist) | S1P4 antag conf 115 | S1P1 antag inactive
O=C(Cc1nc2ccccc2[nH]1)N/N=C/c1ccccc1	none
CCOC(=O)c1cc(C(=O)NN)c(=O)[nH]c1C	none (no result: GALR2 agonist, GALR2 blocker)
Cc1c[nH]c(=O)c([N+](=O)[O-])c1	none (no result: GALR2 agonist, GALR2 blocker)
COCCNC(=O)C(c1ccccc1C)N(C(=O)Cn1nnc2ccccc21)c1cccnc1 (stereo not drawn)	none (no result: S1P3 antagonist)
CSCCC(NC(=O)c1ccccc1)C(=O)NCc1ccco1 (stereo not drawn)	none
CCOC(=O)N1CCN(S(=O)(=O)/C=C/c2ccccc2)CC1	none
Cc1cc(C(F)(F)F)nn1CC(=O)N(C)C1CCCCC1	none (no result: S1P3 antagonist)
O=C(O)c1ccc(Cl)c(S(=O)(=O)Nc2cccc(C(=O)Nc3cccc(C(F)(F)F)c3)c2)c1	none (no result: GALR2 agonist, GALR2 blocker)
COc1ccc(OCCOCCOc2ccc(C)cc2[N+](=O)[O-])cc1	S1P4 ag 30 | S1P4 agonist cf inactive | S1P1 ag inactive
O=C(CN1CCN(c2ccccc2O)CC1)Nc1ccc2c(c1)CCC2	S1P4 ag 13 | S1P4 agonist cf inactive | S1P1 ag inactive
COc1ccccc1OCC(=O)NCCNC(=O)COc1ccccc1OC	none
COc1ccccc1C1CC(c2ccco2)=NN1S(C)(=O)=O (stereo not drawn)	S1P4 ag 30 (no result: GALR2 agonist, GALR2 blocker) | S1P4 agonist cf inactive | S1P1 ag inactive
COc1ccc(/C=C(/C(=O)c2ccc(Cl)cc2Cl)n2cncn2)cc1	S1P4 antagonist 37 (no result: S1P3 antagonist) | S1P4 antag conf inactive | S1P1 antag inactive
CC1CC(C)(C)Nc2ccc(N=O)cc21 (stereo not drawn)	S1P4 antagonist 37 (no result: GALR2 agonist, GALR2 blocker) | S1P4 antag conf 50 | S1P1 antag inactive
CCCc1cc(=O)[nH]c(SCC(=O)N(C)CC(=O)Nc2ccccc2CC)n1	none
Cc1cc(=S)cc(C)n1CCO	S1P4 ag 11 | S1P4 agonist cf inactive | S1P1 ag inactive
COc1ccccc1-c1cc(C(=O)Nc2c(F)cc(F)cc2Br)no1	S1P4 antagonist 41 | S1P4 antag conf 42 | S1P1 antag inactive
O=C(c1nnsc1S(=O)c1ccc(Cl)cc1)N1CCOCC1 (stereo not drawn)	none (no result: GALR2 agonist, GALR2 blocker)
Cc1ccc(NC(=O)C(c2ccccc2)N(C)C)cc1Cl (stereo not drawn)	S1P4 antagonist 34 (no result: GALR2 agonist, GALR2 blocker) | S1P4 antag conf 31 | S1P1 antag inactive
CCC(C)C(=O)N1CCc2cc(-c3csc(N)n3)ccc21 (stereo not drawn)	S1P4 antagonist 41 | S1P4 antag conf inactive | S1P1 antag 52
COc1cc(SC)ccc1C(=O)Nc1ccc(C)cc1	none (no result: GALR2 agonist, GALR2 blocker)
CCOC(=O)C(=Nc1ccccc1)NO	none
O=C(NNC(=O)c1ccc([N+](=O)[O-])cc1)NC1CCCCC1	none (no result: GALR2 agonist, GALR2 blocker)
Cc1ccc(-c2nc3c(c(=O)c4ccccc4n3C)c(=O)n2-c2ccccc2)cc1	none
O=C(Nc1nnc(C2CC2)s1)c1ccc(S(=O)(=O)c2ccccc2)cc1	S1P4 ag 14 (no result: S1P3 antagonist) | S1P4 agonist cf inactive | S1P1 ag inactive
CCCC1(c2ccccc2)NC(=O)N(CCN2C(=O)c3ccccc3C2=O)C1=O (stereo not drawn)	none (no result: S1P3 antagonist)
COc1ccccc1C(=O)OCc1nc(N)nc(Nc2ccccc2C)n1	S1P4 antagonist 107 | S1P4 antag conf inactive | S1P1 antag inactive
CCOC(=O)/C(C#N)=C/c1ccc(OCC(=O)Nc2ccc(OC)cc2)c(OC)c1	none (no result: S1P3 antagonist)
CN(C)c1ccc(-c2nc3ccccn3c2/N=C/c2ccc(Br)cc2)cc1	none
Cc1ccc(NC(=S)Nc2cccc3cnccc23)cc1C	none (no result: GALR2 agonist, GALR2 blocker)
